The source of these data is PubChem BioAssay (NCI).

Some test systems named below: SN12C renal; UO-31 renal; TK-10 renal; ACHN renal; CAKI-1 renal; A498 renal; CCRF-CEM leukemia; MOLT-4 leukemia; SR leukemia.
Experiment in all cases: NCI-60 one-dose screen, 48 h (100 = growth as untreated, 0 = no growth, -100 = all killed)
Holding throughout (conditions): 10 µM

Compounds without any hit were thinned out: in the full panel of roughly 83,000, 20% have a hit.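 Values shown are percent growth following 48 h exposure of cells in 96-well plates to a single concentration of compound; below 10 was considered active.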 Values without a mark were called inactive. The source made the active and inactive calls.

As to `Nc1c(C(=O)Nc2ccccc2Cl)sc2nc3c(cc12)C(=O)CCC3`, the growth in the test with SN12C renal is 56.7%; in the test on UO-31 renal it was 68.9%; in the test on TK-10 renal it was 64.3%; in the test with ACHN renal it was 57.1%; with CAKI-1 renal, 20.7%; with A498 renal, -10.9% (active). Moreover, the values for the growth with CCRF-CEM leukemia, with MOLT-4 leukemia and in the test with SR leukemia were 19.4%, 86.8% and 42.3%, respectively.
For `COc1ccc(-c2nn(-c3cccc(NC(=O)c4ccc(N5CCOCC5)c(C(F)(F)F)c4)c3)cc2-c2ccncc2)cc1Cl`, the growth with SN12C renal is 85.2%; with UO-31 renal, 40.9%; in the test on TK-10 renal, 82.8%; in the test with ACHN renal, 60.3%; with CAKI-1 renal, 47.9%; with A498 renal it was 60%. For the same compound, the growth in the test with CCRF-CEM leukemia was 38.3%; in the test with MOLT-4 leukemia, 42.1%; in the test with SR leukemia it was 27.2%.
In the case of `Nc1c(C(=O)Nc2cccc(Br)c2)sc2nc3c(cc12)C(O)CCC3` (stereo unspecified), the growth with SN12C renal was 37.3%; with UO-31 renal, 31.9%; in the test with TK-10 renal, 56.7%; in the test on ACHN renal it was 51.4%; with CAKI-1 renal, 25.6%; in the test with A498 renal it was -8.73% (active). The growth is 12.2% in the test on CCRF-CEM leukemia, 14% with MOLT-4 leukemia and 3.95% (active) with SR leukemia.
Take `Clc1ccc(Sc2nc(NC3CC3)nc(Sc3ccc(Cl)cc3)n2)cc1`: the growth in the test with SN12C renal is 88.5%; in the test on UO-31 renal, 62.3%; with TK-10 renal, 112%; in the test on ACHN renal, 84.6%; in the test with CAKI-1 renal, 51.9%; in the test on A498 renal, 83.9%. The growth is 76.4% with CCRF-CEM leukemia, 43.8% in the test on MOLT-4 leukemia and 67.3% in the test on SR leukemia.
On to `Cc1c(Cl)cccc1NC(=O)c1sc2nc3c(cc2c1N)C(=O)CCC3`, for which the growth was 30.8% in the test with SN12C renal; 33.3% in the test on UO-31 renal; 74.3% in the test with TK-10 renal; 39.4% with ACHN renal; 23.9% in the test on CAKI-1 renal; -19% (active) in the test on A498 renal. Besides, the growth is 7.08% (active) in the test with CCRF-CEM leukemia, 6.7% (active) with MOLT-4 leukemia and 2.96% (active) in the test on SR leukemia.
Regarding `O=C(Nc1cccc(-n2cc(-c3ccncc3)c(-c3ccc(O)c(Cl)c3)n2)c1)Nc1ccc(Cl)c(Cl)c1`, the growth was 17% in the test on SN12C renal; -11.3% (active) in the test on UO-31 renal; 16.7% with TK-10 renal; 9.03% (active) in the test on ACHN renal; -21.1% (active) in the test on CAKI-1 renal; 23.2% with A498 renal. In addition, the growth with CCRF-CEM leukemia is 0.782% (active); in the test with MOLT-4 leukemia, -10% (active); in the test with SR leukemia, -0.568% (active).
Consider `CCN(CC)CCSCCN(CC)CC`, for which the growth was 101% in the test with SN12C renal; 97.1% in the test on UO-31 renal; 103% in the test on TK-10 renal; 99% with ACHN renal; 98% with CAKI-1 renal; 89.4% in the test on A498 renal. For the same compound, the growth in the test with CCRF-CEM leukemia is 91.9%; in the test with MOLT-4 leukemia, 105%; in the test with SR leukemia, 98.5%.
In the case of `CNc1ncc(-c2ccc(C(F)(F)F)cc2)c(NC2CCCCCC2)n1`, the growth was 84% in the test on SN12C renal; 38.4% in the test on UO-31 renal; 83.5% in the test with TK-10 renal; 73.1% with ACHN renal; 60.9% with CAKI-1 renal; 83.4% with A498 renal. Moreover, the growth in the test with CCRF-CEM leukemia is 70.2%; in the test on MOLT-4 leukemia, 68.2%; in the test with SR leukemia, 43.9%.
As to `C[C@]12CC[C@@H]3c4ccc(O)cc4C[C@@H](O)[C@H]3[C@@H]1CC[C@@H]2O`, the growth with SN12C renal was 100%; in the test with UO-31 renal, 86.5%; in the test on TK-10 renal, 111%; in the test with ACHN renal, 105%; in the test on CAKI-1 renal it was 87.6%; with A498 renal it was 79.6%. Besides, the growth was 103% in the test with CCRF-CEM leukemia, 109% in the test with MOLT-4 leukemia and 91.4% in the test with SR leukemia.
As for `COc1ccc(-c2nc(-c3nc4cc(Cl)c(F)cc4[nH]3)c3ccccn23)cc1`, the growth was 66.3% with SN12C renal; 28% in the test on UO-31 renal; 64.7% in the test with TK-10 renal; 79.1% in the test with ACHN renal; 67.1% in the test with CAKI-1 renal; 32.4% in the test on A498 renal. For the same compound, the growth is 35.6% with CCRF-CEM leukemia, 43.4% in the test on MOLT-4 leukemia and 33.7% in the test on SR leukemia.
Take `CC/C(=C(/c1ccc(OCCN(C)C)cc1)c1ccc(OC(=O)CCC(=O)c2c(C)[nH]c(/C=C3\N=C(c4ccc[nH]4)C=C3OC)c2C)cc1)c1ccccc1`: the growth in the test on SN12C renal is 35.9%; in the test on UO-31 renal, 5.9% (active); in the test on TK-10 renal, 21.7%; in the test with ACHN renal it was 30.4%; in the test with CAKI-1 renal it was 18.8%; in the test with A498 renal, 50.3%. Besides, the values for the growth in the test on CCRF-CEM leukemia, in the test on MOLT-4 leukemia and in the test on SR leukemia were 6.12% (active), 3.77% (active) and -21% (active), respectively.
Regarding `COc1ccc(-c2cc(/C=C3\C(=O)Nc4ccc(OC)cc43)[nH]n2)cc1`, the growth in the test on SN12C renal is 42.7%; with UO-31 renal it was 40.6%; with TK-10 renal it was 48.9%; with ACHN renal it was 52.5%; in the test with CAKI-1 renal it was 33%; in the test with A498 renal it was 23.3%. Besides, the growth with CCRF-CEM leukemia is 18.1%; in the test on MOLT-4 leukemia it was 27%; with SR leukemia, 20.1%.
Regarding `Cc1cc(C)c2c(n1)sc1c(Nc3ccc(Cl)cc3)ncnc12`, the growth in the test with SN12C renal was -20.9% (active); with UO-31 renal, -19.8% (active); with TK-10 renal it was 47.7%; in the test with ACHN renal, 1.33% (active); with CAKI-1 renal it was 12.1%; in the test with A498 renal, -9.23% (active). Moreover, the growth is 4.05% (active) with CCRF-CEM leukemia, -6.2% (active) in the test with MOLT-4 leukemia and 3.86% (active) in the test on SR leukemia.
As for `Cc1ncc(-c2ccoc2)c(NC2CCCCCC2)n1`, the growth in the test with SN12C renal was 98.5%; with UO-31 renal, 71.7%; with TK-10 renal, 109%; with ACHN renal it was 99.6%; with CAKI-1 renal, 94.4%; with A498 renal, 105%. The results for the growth in the test on CCRF-CEM leukemia, in the test on MOLT-4 leukemia and in the test with SR leukemia were 107%, 84% and 96.1%, respectively.
